Screen size: about 38,000 compounds; about 1,200 (3.2%) showed an effect of 50% or more. The median lay at about -58%. For the sample, strong results were picked, then their nearest neighbours and some compounds at random.
test system: Plasmodium falciparum; assay: Calibr Malaria Delayed Death Assay SOP; type: functional, organism-based; parameters: scale not given: in the data most compounds retested in dose-response had high values; settings: concentration 4.99e-06 (unit not given; other assays of the set use mol/L)

Row | Compound | Percent Effect [%]
1 | O=S1(=O)CCCN(Cc2ccccc2OCC(F)(F)F)CC1 | -23.25
2 | Cc1nc(COC[C@@]23CCC[C@@H]2CN(Cc2nccs2)C3)cs1.O=C(O)C(F)(F)F | -17.19
3 | Cc1cccc(NC(=O)C2(n3cnnn3)CCCCC2)n1 | -65.2
4 | COc1c(C)cnc(CN(C)C(=O)c2ccccc2O)c1C | -65.02
5 | CCN(CC)CC1CN(Cc2ccc(C)s2)Cc2nccn2C1.O=C(O)C(F)(F)F.O=C(O)C(F)(F)F (stereo unspecified) | 66.72
6 | O=C(NC[C@H]1CCCC[C@H]1O)c1cccc2[nH]c(-c3cccs3)nc12 | -57.07
7 | Cc1cc(CN2CCN(C(=O)C(C(C)C)n3cncn3)CC2)on1 (stereo unspecified) | -30.78
8 | CN1CCCCc2c1nc1c(c2N)CCC1.O=C(O)c1cc([N+](=O)[O-])ccc1Cl | 64.96
9 | COCc1cn([C@@H]2c3ccccc3C3(CCNCC3)[C@H]2O)nn1 | -27.47
10 | COc1cc(CCC(=O)NC2CCCN(C)C2)ccc1OCC(F)(F)F (stereo unspecified) | 27.9
11 | CCc1cnc(CN(C(C)=O)C2CCN(CCc3ccccn3)C2)o1 (stereo unspecified) | -120.8
12 | Cc1cc(C(=O)N2CCCC2c2nnc3n2CCCCC3)on1 (stereo unspecified) | -57.59
13 | Cc1ccc(-c2cc(C(=O)NCCCc3csc(N)n3)[nH]n2)o1 | 18.73
14 | OCCN1CCN(CC(O)c2ccc(OC(F)(F)F)cc2)CC1 (stereo unspecified) | -7.34
15 | Cc1ccccc1CCC1CCCN(C(=O)Cc2cc(=O)[nH]c(N)n2)C1 (stereo unspecified) | -123.2
16 | NCCc1nc(N(Cc2nccs2)C2CC2)c2ccccc2n1 | -61.5
17 | Cc1cc(CN(C)C(=O)c2ccc(OCC(F)(F)F)nc2)no1 | -117.9
18 | N#Cc1cccnc1OC1CCN(S(=O)(=O)c2ccc(F)c(Cl)c2)CC1 | -120.1
19 | Cc1nc[nH]c1CN(Cc1ccccc1)Cc1nccs1 | 74.62
20 | COc1ccc(-c2cc(C3(O)CCOC(C)(C)C3)on2)cc1 (stereo unspecified) | -20.9
21 | CCCc1ccc(OCCNCc2ccco2)c(OC)c1.Cl | 50.1
22 | Cc1nc(CNCC(C)c2nc3ccccc3o2)cs1 (stereo unspecified) | -114.5

Row | Compound | Percent Effect [%]
23 | O=c1c(NCc2ccco2)c(NCC(O)CN2CCOCC2)c1=O (stereo unspecified) | -219.4
24 | CN1CCCC1CCn1ccnc1-c1ccc2ccccc2n1 (stereo unspecified) | 54.89
25 | N#CCCN(CCN1CCOCC1)Cc1ccc(F)c(Br)c1 | 50.69
26 | Cc1cc(CNc2cncc(C(=O)N(C)C)n2)c2[nH]c(C)c(C)c2c1 | -64.7
27 | CCOc1ccc2[nH]c(=O)c(CN3CCN(S(N)(=O)=O)CC3)cc2c1 | -148.7
28 | CC(NCCn1cccn1)c1cc(F)ccc1F (stereo unspecified) | 0.142
29 | CN(Cc1ccccc1O)CC1CCCN(CCc2ccc(Cl)cc2)C1 (stereo unspecified) | -82.77
30 | O=c1c2ccccc2nc2n1C(CSc1ccc(Cl)cc1Cl)CN2 (stereo unspecified) | -150.5
31 | Cc1ccc(N(CC(=O)N2CCCCC2)C(=O)C2CCCO2)cc1 (stereo unspecified) | -77.19
32 | CCC1CN(CC(=O)N2CCCC2)CCN1CCOC (stereo unspecified) | -62.36
33 | COC(=O)CNC(=O)C(C)Oc1ccccc1C(F)(F)F (stereo unspecified) | -63.42
34 | Cc1cccc(N2CCN(CCS(=O)(=O)c3ccc(Br)cc3)CC2)c1C | -66.5
35 | CCOCc1ncn2c1CN(C(=O)Nc1cccc(F)c1)CC2 | -77.13
36 | CCc1ncnc2c1CCN(S(=O)(=O)CC)CC2 | -41.95
37 | CC(C(=O)N1CCc2sccc2C1)N1CCC(N2CCCC2)CC1 (stereo unspecified) | 51.04
38 | Cc1noc(C)c1C(=O)N1CCSc2ccc(Cl)cc21 | -64.97
39 | CS(=O)(=O)N1CCCC12CCN(Cc1ccoc1)CC2 | -46.44
40 | O=C(NCCCn1cccn1)C1(c2cccc(Cl)c2)CC1 | -36.51
41 | NC(=O)CCNC(=O)NCC1(c2ccccc2Cl)CCC1 | -18.8
42 | CCN1CCN(C2CCN(Cc3nnc(C(C)C)o3)CC2)C1=O | -127.6
43 | NC(=O)C1CCN(c2ncccc2C(=O)N2CCc3ccccc32)C1 (stereo unspecified) | -5.535
44 | CC(C)NC(=O)c1noc2c1CN(Cc1cnn(C)c1)CC2 | -77.7

Row | Compound | Percent Effect [%]
45 | CCC[C@@H]1CN(C(=O)c2ccccc2-c2ccccc2)C[C@H]1N(C)C | 18.3
46 | CO[C@H]1CCN(Cc2nccs2)C[C@@H]1Cc1ccccc1 | -31.89
47 | Cn1ccnc1CN1CCC2(CC1)CN(Cc1cccnc1)C(=O)CO2.O=C(O)C(F)(F)F.O=C(O)C(F)(F)F | -38.55
48 | Cc1cc(S(=O)(=O)N2CCC(S(C)(=O)=O)C2)ccc1F (stereo unspecified) | -26.98
49 | Cc1cccc(-c2[nH]ncc2CNCC2CCN(CC(C)O)CC2)c1 (stereo unspecified) | -49.15
50 | COc1ccc(CN2CCN(CCn3ccnc3)CC2)cc1F | -77.09
51 | COc1ccc(C(=O)C2CCCN(Cc3cccc(F)c3)C2)c(OC)c1 (stereo unspecified) | 22.79
52 | N#Cc1cccc(CN2C(=O)C3(CCNCC3)Nc3ccccc32)c1 | 66.93
53 | COc1cc(CN2CCCCCC2c2cccs2)cc(OC)c1O (stereo unspecified) | -97.62
54 | c1ccc(CN2CCC(NCCc3ccc4c(c3)CCO4)CC2)nc1 | 34.15
55 | COc1cccc(CNc2nc(C)cc(C)n2)c1OC | -94.43
56 | Cc1nc(C)n(CC2CCCN(Cc3noc(C)n3)C2)n1 (stereo unspecified) | -83.37
57 | O=C(C1CCCO1)N1CCCC2(CCN(c3cccnc3)CC2)C1.O=C(O)C(F)(F)F (stereo unspecified) | -72.8
58 | CS(=O)(=O)NCC1CCCN(Cc2ccc(F)c3cccnc23)C1 (stereo unspecified) | 9.25
59 | N#Cc1cccc(OCCN2CCCC2C(=O)N2CCSCC2)c1 (stereo unspecified) | 50.57
60 | Cc1cccc(N2CC[C@H]3CO[C@H](CN(C)Cc4ccco4)[C@H]3C2)n1 | 48.83
61 | CC(C)(C)OC(=O)N1CCCN(c2nnc(Br)s2)CC1 | -110
62 | FC(F)(F)c1ccc2nc([C@H]3CCN(C4CCCCC4)C3)[nH]c2c1 | 83.6
63 | CN(C(=O)Cn1nc(-c2cccs2)ccc1=O)C1CCS(=O)(=O)C1 (stereo unspecified) | -97.97
64 | CCn1ncnc1C(C)Nc1cc(C2CC2)ncn1 (stereo unspecified) | -128.7
65 | CC(C)N(CC1CCCN(Cc2ccon2)C1)C(=O)OC(C)(C)C (stereo unspecified) | -9.372
66 | Cc1cc(N(Cc2ccccn2)C2CC2)n2nc(C(F)(F)F)nc2n1 | -69.19

Row | Compound | Percent Effect [%]
67 | CCN(C)S(=O)(=O)NCC1CCN(Cc2ccccc2F)C1 (stereo unspecified) | 42.63
68 | Cc1nnc(NC(=O)NCCCN2CCC(C(N)=O)CC2)s1 | -23.13
69 | O=C(CCn1ccc2ccc(Br)cc21)/N=c1\[nH]nc(C2CCCO2)s1 (stereo unspecified) | -91.4
70 | CC(C)Cc1nc(NC(=O)c2cccnc2)n[nH]1 | -46.29
71 | CC(=O)Nc1ccc(-n2ccc3nc(N4CCCC4)ncc3c2=O)cc1 | -5.195
72 | NC1CCCCN(Cc2cc(-c3ccccc3OC(F)(F)F)no2)C1 (stereo unspecified) | 70.63
73 | CCOc1ccc2nc(CN3CCC(CNC(C)=O)C3)ccc2c1 (stereo unspecified) | 36.59
74 | CC(C)Nc1ncnc2c1CCN(C(=O)CC1CCCC1)CC2 | -30.46
75 | Cc1ccc(-n2cnnn2)cc1NCC(=O)Nc1cc(F)ccc1F | 71.46
76 | Cc1cc(CN2CCC(CNS(=O)(=O)c3ccccc3F)CC2)c(C)o1 | 78.36
77 | CCn1cc(CN2CCN(C(=O)c3cc(C)c(C)s3)CC2)c(C)n1 | -80.19
78 | Cn1ncc2c1CCCC2NCc1ccc(OCc2cccnc2)cc1 (stereo unspecified) | 4.43
79 | CN(C)CCN(Cc1ccc(C(F)(F)F)cc1)C(=O)c1cc[nH]n1 | 33.3
80 | CS(=O)(=O)c1ccc(CN2CCCCC2c2cccc(F)c2)cc1 (stereo unspecified) | -43.63
81 | COc1ccc(CNC(C)Cn2cccn2)c(OC)c1OC.Cl (stereo unspecified) | -41.68
82 | CC(c1cccc(O)c1)N(C)S(=O)(=O)c1cccnc1 (stereo unspecified) | 70.34
83 | CN(C)c1ncc2c(n1)CN(C1CCSCC1)C2=O | -103.3
84 | CC(c1cccc(O)c1)N(C)S(N)(=O)=O (stereo unspecified) | -84.23
85 | Cc1nc(CCCC(=O)Nc2cccc(N3CCNC3=O)c2)cs1 | -207.5
86 | O=C(c1cc(F)cc2[nH]cnc12)N1CCCCC1Cn1cccn1 (stereo unspecified) | -30.08
87 | Cc1sc2ncnc(N3CCCC3Cn3cccn3)c2c1C (stereo unspecified) | -55.32
88 | Fc1ccc(Cc2cccc(C3CCN(C4CCOCC4)CC3)n2)cc1 | 38.56

Row | Compound | Percent Effect [%]
89 | CC(C)CC(NC(=O)c1ccn(C)c(=O)c1)c1ccccc1 (stereo unspecified) | -106.6
90 | CSCc1cc(C(=O)NC2(C#N)CC2)ccc1F | -114.4
91 | COCC1CCN(S(=O)(=O)NCC2COc3ccccc3C2)CC1 (stereo unspecified) | -101
92 | CC(C)(C)c1nc(CN2CCOC(Cn3cncn3)C2)cs1 (stereo unspecified) | -89.29
93 | CN1CCC2(CC1)CN(C(=O)c1ccncc1)Cc1ccccc12 | -65.66
94 | CCC1C(=O)NCCN1c1ccnc(C(C)(C)C)n1 (stereo unspecified) | -75.62
95 | Cc1ccc(CNC(=O)CNCC2CCN(CCO)CC2)s1 | -48.54
96 | Cc1ccc(C(CNCc2nccn2C)N2CCOCC2)s1 (stereo unspecified) | -32.15
97 | Cc1ccc(S(=O)(=O)NCC2CNCCOC2)cc1Cl (stereo unspecified) | 47.92
98 | O=C(NC1CC1)N1CCc2ncc(CN3CCOCC3)n2CC1.O=C(O)C(F)(F)F | -16.42
99 | CN1CCN(C)C2(CCN(Cc3ccc(C4CCCCO4)o3)CC2)C1 (stereo unspecified) | -149.2
100 | CC(C)c1nc(CN2CCOC(CNc3cccnn3)C2)cs1 (stereo unspecified) | -68.41
101 | Cc1nn(C)c2ncc(NC(=O)N3CCCCCC3)cc12 | -40.12
102 | O=C(O)Cn1nc(C2CC2)c2c(-c3cccs3)ccnc21 | -11.75
103 | Cc1ccc(CN2CCC3(CC2)CC3CN(C)Cc2cccnc2)o1.O=C(O)C(F)(F)F.O=C(O)C(F)(F)F.O=C(O)C(F)(F)F (stereo unspecified) | 69.86
104 | CNc1cc(C)nc(N2C[C@@H](C(=O)O)[C@H](C3CC3)C2)n1 | -82.68
105 | O=C(NCc1cc2n(n1)CCCNC2)C1(c2ccccc2)CCCCC1 | 72.51
106 | O=C(O)C1CCN(C(=O)Cn2ccc3c(Cl)cccc32)CC1 | -74.89

From ChEMBL document CHEMBL3988442, “University of Dundee, Small-Polar-MMV Screening Library” (2021)
